Screening results deposited in PubChem BioAssay by Sanford-Burnham Center for Chemical Genomics.
H9c2 protect: cardioprotection against H2O2-induced cell death, primary screen, uHTS, H9c2 cells, ATPLite luminescence. H9c2 cardiomyocytes, H2O2 injury protection, 2 h. protection from H2O2 cell death, % at 20 µM. 360,000 compounds, 0.63% hits. AID 588492, 2011;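 active = compounds giving at least 50% protection of heart cells from peroxide-induced death in the single-dose screen, raw or plate-pattern-corrected value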;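 note: 0% = DMSO wells with peroxide and 100% = DMSO wells without peroxide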
aDG glyco act: activators of alpha-DG glycosylation, primary screen, uHTS, Pro5-aDG cells, AlphaScreen | activation, % at 10 µM | AID 624168, 2012 | alpha-DG glycosylation AlphaScreen (IIH6); 0% Pro5, 100% B10-LARGE cell signal | 360,000 compounds, 0.22% hits;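 active = activation of at least 8% versus controls, or a plate z-score of at least 8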;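 note: Pro5 are CHO cells carrying HIG-tagged alpha-DG that lacks glycosylation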
CRFBP-R2 agonist: agonists of CRF-BP/CRF-R2 complex, primary screen, cell-based, HEK293, calcium dye fluorescence, uHTS; CRF-binding protein / CRF receptor 2 complex (human); calcium dye fluorescence (FLIPR); percent of saturating CRF peptide response; activation, % at 13.2 µM; 350,000 compounds, 0.46% hits; AID 588473, 2011;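 active = activation of at least 50%, plus an integration ratio under a set limit after plate pattern correction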;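 note: plate controls were neutral control wells without compound for no effect and CRF at EC100 for full effect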
PfGluPho inh: PfG6PD enzyme inhibitors, primary screen, biochemical, fluorescence intensity, uHTS | glucose-6-phosphate dehydrogenase-6-phosphogluconolactonase (Plasmodium falciparum 3D7) | PfGluPho enzyme, NADPH resazurin-diaphorase fluorescence | inhibition, % at 20 µM | 350,000 compounds, 0.78% hits;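 active = inhibition reaching at least a set limit at 20 µM in the primary screen, cut at about 59% in these data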;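 note: 0% = DMSO wells with substrate and 100% = DMSO wells lacking glucose-6-phosphate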
FAS-TE inh: FAS thioesterase domain inhibitors, primary screen, biochemical, fluorescence intensity, uHTS; inhibition, % at 15 µM; recombinant FAS-TE, OMFH fluorogenic substrate, fluorescence endpoint; 360,000 compounds, 0.67% hits;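 active = compounds whose normalised, plate-corrected inhibition of enzyme fluorescence in the single-dose primary screen is 50% or more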;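 note: 0% = DMSO with enzyme and 100% = substrate without enzyme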
CRFR2-BP antag: antagonists of CRF-BP/CRF-R2 complex, primary screen, cell-based, HEK293, calcium dye fluorescence, uHTS; CRF-induced calcium fluorescence; inhibition, % at 11.8 µM; 350,000 compounds, 0.59% hits; AID 588475, 2011;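 active = inhibition of the ligand-induced calcium signal above about 50% at the single tested concentration, limit read from the data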
Numbers without * were called inactive. Most compounds without a hit are left out; they make up all but 3.2% or so of the library.

`COc1ccc(Cl)cc1NC(=O)CN(C)C(=O)Cn1[nH]c(=O)c2ccccc2c1=O` gave H9c2 protect 84*, aDG glyco act 0, CRFBP-R2 agonist 0, PfGluPho inh 24, FAS-TE inh -1 and CRFR2-BP antag 1.
COc1ccc([N+](=O)[O-])cc1NCc1ccccc1C was read as H9c2 protect -10, aDG glyco act 0, CRFBP-R2 agonist 1, PfGluPho inh 12, FAS-TE inh 25 and CRFR2-BP antag 48.
Screening COc1ccc(NC(=O)NCc2ccccn2)c(OC)c1 returned H9c2 protect 3, aDG glyco act 0, CRFBP-R2 agonist 3, PfGluPho inh -14, FAS-TE inh -2 and CRFR2-BP antag -1.
For COc1ccc(CN2C(=O)C(CC(=O)NC3CCCCC3)CC(C(=O)N(C)C)=C2C)cc1 (stereo unspecified) the results were H9c2 protect -3, aDG glyco act 0, CRFBP-R2 agonist 4, PfGluPho inh -12, FAS-TE inh -5 and CRFR2-BP antag 5.
`O=C(COc1ccc(/C=N/NC(=O)c2ccccc2)cc1)Nc1ccc([N+](=O)[O-])cc1` gave H9c2 protect -4, aDG glyco act 0, CRFBP-R2 agonist 0, PfGluPho inh -1, FAS-TE inh 0 and CRFR2-BP antag -6.
For COc1cccc(/C=N/NC(=O)c2nc(-c3ccccc3)cc(-c3ccccc3)n2)c1 the results were H9c2 protect 89*, aDG glyco act 0, CRFBP-R2 agonist -1, PfGluPho inh -7, FAS-TE inh 20 and CRFR2-BP antag 9.
For COC(=O)c1c(O)cc(C(C)(C)C)n(-c2ccccc2)c1=O the results were H9c2 protect -3, aDG glyco act 0, CRFBP-R2 agonist -1, PfGluPho inh -7, FAS-TE inh -11 and CRFR2-BP antag -4.
`CCOC(=O)N1CCN(C(=O)C2CCC(=O)N(Cc3cccc(C(F)(F)F)c3)C2)CC1` (stereo unspecified) gave H9c2 protect -7, aDG glyco act 0, CRFBP-R2 agonist -2, PfGluPho inh 5, FAS-TE inh -10 and CRFR2-BP antag 11.
Screening COc1ccc(CN2C(=O)CSC2c2ccccn2)cc1 (stereo unspecified) returned H9c2 protect 22, aDG glyco act 0, CRFBP-R2 agonist 0, PfGluPho inh 12, FAS-TE inh -4 and CRFR2-BP antag -7.
`CC(=O)Nc1cc(C)nn1-c1nc2ccccc2s1` gave H9c2 protect 52*, aDG glyco act 0, CRFBP-R2 agonist -1, PfGluPho inh 5, FAS-TE inh 1 and CRFR2-BP antag -4.
For CC(=O)N1CCOc2ccc(S(=O)(=O)N3CCC(C(=O)NCc4ccc(C)cc4)CC3)cc21 the results were H9c2 protect -2, aDG glyco act 0, CRFBP-R2 agonist 2, PfGluPho inh -20, FAS-TE inh -5 and CRFR2-BP antag 53*.
Screening O=C(COc1cccc(NC(=O)c2cccc([N+](=O)[O-])c2)c1)c1ccc(F)cc1 returned H9c2 protect 78*, aDG glyco act 2, CRFBP-R2 agonist -1, PfGluPho inh 26, FAS-TE inh 25 and CRFR2-BP antag -6.
`Clc1ccccc1/C=N/NC1=Nc2cccc3cccc1c23` gave H9c2 protect -24, aDG glyco act 0, CRFBP-R2 agonist 7, PfGluPho inh 0, FAS-TE inh 2 and CRFR2-BP antag -13.
For CCCCCCCC/C=C\CCCCCCCC(=O)NCCc1ccc(O)c(O)c1 the results were H9c2 protect 67*, aDG glyco act 0, CRFBP-R2 agonist 8, PfGluPho inh 10, FAS-TE inh -7 and CRFR2-BP antag -33.
For COc1cc(/C=C(/C#N)c2nc3ccccc3[nH]2)ccc1OCC(=O)Nc1ccccc1C(C)C the results were H9c2 protect 68*, aDG glyco act 0, CRFBP-R2 agonist -1, PfGluPho inh -4, FAS-TE inh -3 and CRFR2-BP antag -18.
For COc1ccc(-c2csc(NC(=O)c3cccc(N4C(=O)CCC4=O)c3)n2)cc1OC the results were H9c2 protect 85*, aDG glyco act 0, CRFBP-R2 agonist 3, PfGluPho inh 18, FAS-TE inh -3 and CRFR2-BP antag -3.
For O=C(NCCc1ccccc1)C(=O)NCC1CCCN1S(=O)(=O)c1ccccc1 (stereo unspecified) the results were H9c2 protect 23, aDG glyco act 0, CRFBP-R2 agonist 1, PfGluPho inh -11, FAS-TE inh 4 and CRFR2-BP antag 19.
For CC(=O)N1CCN(c2ccccc2NC(=O)COc2cc(C)ccc2C(C)C)CC1 the results were H9c2 protect 66*, aDG glyco act -1, CRFBP-R2 agonist 2, PfGluPho inh 2, FAS-TE inh 7 and CRFR2-BP antag -13.
For O=C(NCCc1c[nH]c2ccccc12)c1ccc2c(c1)OCO2 the results were H9c2 protect -3, aDG glyco act 0, CRFBP-R2 agonist -1, PfGluPho inh 3, FAS-TE inh -2 and CRFR2-BP antag -1.
`Cc1cccc(OCC(=O)N/N=C\c2cc3c(cc2[N+](=O)[O-])OCO3)c1C` gave H9c2 protect -2, aDG glyco act 0, CRFBP-R2 agonist 1, PfGluPho inh -3, FAS-TE inh 3 and CRFR2-BP antag -4.
COc1ccc(-c2cc(C(=O)N(C)Cc3ccccc3F)c3ccccc3n2)cc1OC was read as H9c2 protect 66*, aDG glyco act -1, CRFBP-R2 agonist -1, PfGluPho inh 18, FAS-TE inh 22 and CRFR2-BP antag -6.
`O=C(Nc1ccc2nc(N3CCOCC3)sc2c1)c1cc2ccccc2o1` gave H9c2 protect 68*, aDG glyco act 0, CRFBP-R2 agonist -2, PfGluPho inh 7, FAS-TE inh 10 and CRFR2-BP antag 13.
C/C(=N/NC(=O)c1cccs1)c1cccc(NC(=O)C2CC2)c1 was read as H9c2 protect 58*, aDG glyco act 0, CRFBP-R2 agonist -1, PfGluPho inh 4, FAS-TE inh -2 and CRFR2-BP antag -21.
Cc1ccc(S(=O)(=O)N(CC(=O)N=Nc2c(O)[nH]c3ccccc23)c2ccc(C)c(C)c2)cc1 was read as H9c2 protect -1, aDG glyco act 0, CRFBP-R2 agonist 1, PfGluPho inh -10, FAS-TE inh 17 and CRFR2-BP antag 67*.
For CC(=O)Nc1nc(-c2cc([N+](=O)[O-])cs2)cs1 the results were H9c2 protect -9, aDG glyco act 0, CRFBP-R2 agonist 1, PfGluPho inh -14, FAS-TE inh -8 and CRFR2-BP antag -1.
Screening O=C(Nc1ccc(C(=O)N2CCOCC2)cc1)c1cnn2c(C(F)F)cc(-c3ccccc3)nc12 returned H9c2 protect 55*, aDG glyco act -1, CRFBP-R2 agonist 0, PfGluPho inh 25, FAS-TE inh 12 and CRFR2-BP antag 7.
